Measurements as given in PubChem BioAssay (NCI).
The panel holds about 83,000 compounds, 20% with a hit somewhere; the sample as a whole holds those more often.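 Compound tested at a single concentration for 48 hours in 96-well plates; a percent growth value below 10 was scored as active.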 Calls of active or inactive are those of the source.

Key:
Assay in all cases: NCI-60 one-dose screen, 48 h (100 = growth as untreated, 0 = no growth, -100 = all killed)
Conditions in all cases: 10 µM unless noted
[1] = system: SK-MEL-2 melanoma
[2] = system: EKVX NSCLC
[3] = system: SN12C renal
[4] = system: UO-31 renal
[5] = system: TK-10 renal
[6] = system: ACHN renal
[7] = system: A498 renal
[8] = system: CCRF-CEM leukemia
[9] = system: MOLT-4 leukemia
[10] = system: SR leukemia
[11] = system: RPMI-8226 leukemia
[12] = system: OVCAR-8 ovarian
[13] = system: OVCAR-5 ovarian
[14] = system: OVCAR-4 ovarian
[15] = system: SK-OV-3 ovarian
[16] = system: IGROV1 ovarian
[17] = system: OVCAR-3 ovarian
[18] = system: HS 578T breast
[19] = system: NCI/ADR-RES ovarian
[20] = system: T-47D breast

Measured: growth

O=C(CCc1nnc2sc(OCc3ccccc3)nn12)c1nc2ccc([N+](=O)[O-])cc2[nH]1
inactive: [1] 95.6% | [2] 89.3% | [3] 106% | [4] 67.2% | [5] 131% | [6] 97% | [7] 111% | [8] 104% | [9] 95.4% | [10] 84.1% | [11] 106% | [12] 94.7% | [13] 103% | [14] 102% | [15] 77.3% | [16] 93.8% | [17] 96.4% | [18] 88.2% | [19] 99% | [20] 97.7%

COc1cc(C(C)c2ccc3c(ccn3C)c2)cc(OC)c1OC (stereo not given)
inactive: [1] 30.5% | [2] 34.9% | [3] 32.6% | [4] 35.2% | [5] 71.3% | [6] 28.5% | [8] 16.3% | [9] 12.6% | [10] 13.8% | [11] 15.8% | [12] 11.5% | [13] 63.1% | [14] 37.5% | [15] 17.7% | [16] 18.8% | [18] 35.1% | [19] 13% | [20] 57.3%
active: [7] 8.95% | [17] -16.4%

COc1ccc(-n2cc(COc3ccc4c5ccnc(C)c5n(CC(C)C)c4c3)nn2)cc1
inactive: [1] 87.7% | [2] 69% | [3] 77% | [4] 71% | [5] 70.5% | [6] 64.6% | [7] 53.6% | [8] 72.9% | [9] 24.4% | [10] 22.6% | [11] 27.5% | [12] 37.6% | [13] 91.3% | [14] 65.9% | [15] 56.7% | [16] 79% | [17] 66.2% | [18] 49.7% | [19] 53.9% | [20] 39.2%

S=c1ssnc1-c1cc2ccccc2o1
active: [8] 7.9% | [16] -54%
inactive: [1] 91.2% | [2] 76.6% | [3] 98.8% | [4] 52.5% | [5] 98.4% | [6] 80.3% | [7] 103% | [9] 51.1% | [10] 41.6% | [11] 21.4% | [12] 86% | [13] 105% | [14] 83.2% | [15] 85.7% | [17] 80.4% | [18] 61.9% | [19] 78% | [20] 64.5%

S=C(Nc1ccccc1)c1ccccn1
active: [16] 1.38%
inactive: [1] 103% | [2] 93.1% | [3] 85.9% | [4] 57% | [5] 109% | [6] 93.5% | [7] 91.4% | [8] 37.5% | [9] 80% | [10] 56.1% | [11] 56.5% | [12] 91.2% | [13] 88.9% | [14] 100% | [15] 90.9% | [17] 67.7% | [18] 101% | [19] 93.1% | [20] 96.6%

C#C[C@@]1(O)[C@@H](CO)O[C@@H](n2cnc3c(-c4ccccc4)ncnc32)[C@@H]1O
inactive: [1] 107% | [2] 97.7% | [3] 102% | [4] 92.5% | [5] 100% | [6] 115% | [7] 106% | [8] 102% | [9] 99.7% | [10] 101% | [11] 106% | [12] 107% | [13] 101% | [14] 98.5% | [15] 105% | [16] 106% | [17] 107% | [18] 113% | [19] 102% | [20] 84%

COc1ccc(/C=C(/C(=O)N2CCN(Cc3ccccc3)CC2)c2cc(OC)c(OC)c(OC)c2)cc1O
inactive: [1] 73.6% | [2] 87.2% | [3] 91.2% | [4] 62.5% | [5] 88.5% | [6] 67.2% | [7] 54.9% | [8] 64.9% | [9] 72.1% | [10] 28% | [11] 66.9% | [12] 80.1% | [13] 99.9% | [14] 90.3% | [15] 65.5% | [16] 68.4% | [17] 30.8% | [18] 65.1% | [19] 71.7% | [20] 77.2%

NCCCn1c2c(c3cc(-c4ccn[nH]4)ccc3c1=O)C(=O)c1ccccc1-2
inactive: [1] 105% | [2] 77% | [3] 49.1% | [4] 47.7% | [5] 72.3% | [6] 20.4% | [7] 72% | [8] 16.5% | [11] 51.3% | [12] 40.6% | [13] 98.8% | [14] 50.3% | [15] 81.5% | [16] 35.4% | [17] 59% | [18] 62.3% | [19] 45.8% | [20] 73.3%
active: [9] -9.41% | [10] -2.64%

N#Cc1c(-c2ccc(F)cc2)c(C#N)c2c(C#N)c(N)nn2c1N
inactive: [1] 102% | [2] 96.8% | [3] 104% | [4] 75.4% | [5] 86.4% | [6] 95.7% | [7] 93.7% | [8] 104% | [9] 85.9% | [10] 93.7% | [11] 104% | [12] 103% | [13] 96.1% | [14] 100% | [15] 82.2% | [16] 80.9% | [17] 98.7% | [18] 98% | [19] 99.9% | [20] 66.4%

COc1ccc(/C(=N\O)c2cc(C)c(OC)c(C)c2)cc1O
active: [7] 6.79% | [8] 7.8%
inactive: [1] 37.6% | [2] 51.7% | [3] 39.4% | [4] 51.6% | [5] 72% | [6] 31.7% | [9] 13.8% | [10] 10.3% | [11] 12.7% | [12] 15.3% | [13] 46.7% | [14] 67% | [15] 51.2% | [16] 30.3% | [17] 10.1% | [18] 33.5% | [19] 28.6% | [20] 84.9%

Cc1cccc(C)c1Nc1nnc(-c2ccc(F)cc2)o1
inactive: [1] 105% | [2] 104% | [3] 105% | [4] 88.8% | [5] 105% | [6] 100% | [7] 103% | [8] 100% | [9] 110% | [10] 119% | [11] 109% | [12] 109% | [13] 93.9% | [14] 103% | [15] 102% | [16] 97.9% | [17] 93.6% | [18] 108% | [19] 97.8% | [20] 110%

COC(=O)/C=C1\SC(=Nc2cccc(OC)c2)N(CCc2c[nH]c3ccccc23)C1=O
inactive: [1] 60.8% | [2] 76.1% | [3] 64.4% | [4] 76.3% | [5] 89.3% | [6] 78.4% | [7] 90.1% | [8] 24.7% | [10] 12% | [11] 19.6% | [12] 52.3% | [13] 96% | [14] 69.7% | [15] 72.4% | [16] 71.7% | [17] 57% | [18] 81% | [19] 62.9% | [20] 46.1%
active: [9] 2.83%

NC[C@@H]1CCN(c2cc3c(cc2F)c(=O)n(N)c(=O)n3Cc2ccc(-c3ccccc3)cc2)C1
active: [10] -26.7%
inactive: [1] 94.4% | [2] 85.3% | [3] 87.3% | [4] 69.7% | [5] 94.7% | [6] 95.3% | [7] 90.3% | [8] 55.4% | [9] 50.4% | [11] 65.2% | [12] 96.3% | [13] 111% | [14] 97.4% | [15] 84.6% | [16] 91.9% | [17] 96.4% | [18] 82.9% | [19] 95.5% | [20] 89%

C=C1C(=O)O[C@H]2[C@H]1CC/C(COC(=O)CCC(=O)OC/C1=C/CC[C@@]3(C)O[C@H]3[C@H]3OC(=O)C(=C)[C@@H]3CC1)=C\CC[C@@]1(C)O[C@@H]21
active: [3] 5.32% | [4] 0.355% | [6] -21.8% | [8] -8.57% | [9] 1.24% | [10] 0.484% | [11] -0.781% | [17] -11%
inactive: [1] 60.8% | [2] 44.5% | [5] 25% | [7] 114% | [12] 32.8% | [13] 94.6% | [14] 47.3% | [15] 84.9% | [16] 11.5% | [18] 79.6% | [19] 89.8% | [20] 19.7%

CCCCC1=c2c([nH]c3ccc(OC)cc23)=NC2C=CC=NC12 (stereo not given)
inactive: [1] 110% | [2] 84.3% | [3] 88.5% | [4] 75% | [5] 115% | [6] 91.2% | [7] 94.9% | [8] 91.5% | [9] 69.5% | [10] 45% | [11] 56.8% | [12] 101% | [13] 106% | [14] 80.3% | [15] 113% | [16] 69.9% | [17] 114% | [18] 92.3% | [19] 96.6% | [20] 38.8%
